# Test results: PMC7862700, “An all-to-all approach to the identification of sequence-specific readers for epigenetic DNA modifications on cytosine”
# Assays:
# Test in all cases: DAPPL (digital affinity profiling via proximity ligation, sequencing); 10 mM Tris-HCl pH 7.5, 50 mM NaCl, 1 mM DTT, 4% glycerol, room temperature, 30 min; GST-TFs on glutathione beads, 16-mer random dsDNA library, 0.1% formaldehyde crosslink after washing; high values mean tight binding
# FLI1 = target: T1, FLI1 (Homo sapiens, UniProt Q01543 1-452); conditions: protein: recombinant; tags: N-terminal GST; dsDNA, one strand shown
# T1 sequence: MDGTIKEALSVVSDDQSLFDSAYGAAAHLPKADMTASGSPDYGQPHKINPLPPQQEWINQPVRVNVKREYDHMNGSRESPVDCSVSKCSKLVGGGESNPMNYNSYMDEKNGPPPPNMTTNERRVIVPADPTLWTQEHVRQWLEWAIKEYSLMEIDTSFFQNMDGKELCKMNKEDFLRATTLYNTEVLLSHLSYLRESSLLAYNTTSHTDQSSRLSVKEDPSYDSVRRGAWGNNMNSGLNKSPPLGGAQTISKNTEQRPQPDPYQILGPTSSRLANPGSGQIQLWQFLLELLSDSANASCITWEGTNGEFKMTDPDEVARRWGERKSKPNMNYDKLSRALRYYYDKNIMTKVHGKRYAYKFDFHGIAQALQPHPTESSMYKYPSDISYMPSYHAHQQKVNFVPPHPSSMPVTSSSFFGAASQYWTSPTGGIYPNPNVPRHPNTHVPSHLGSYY
# In short: (§1)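 Human transcription factors fused to GST were expressed in yeast, captured on glutathione beads, given DNA barcodes and pooled with a GST-only negative control. Pools were incubated with 200 nmole of a 16-mer random double-stranded DNA library in Tris/NaCl/DTT/glycerol buffer at room temperature for 30 min. They were then washed, crosslinked with 0.1% formaldehyde, proximity-ligated (BsaI/T4 ligase, 1 h, 37 °C), PCR-amplified and sequenced on an Illumina NextSeq500. Binding signal is each 6-mer's read frequency for a factor divided by its frequency for the GST control.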
# ELK1 = target: T2, ELK1 (Homo sapiens, UniProt P19419 1-428); conditions: protein: recombinant; tags: N-terminal GST; dsDNA, one strand shown
# T2 sequence: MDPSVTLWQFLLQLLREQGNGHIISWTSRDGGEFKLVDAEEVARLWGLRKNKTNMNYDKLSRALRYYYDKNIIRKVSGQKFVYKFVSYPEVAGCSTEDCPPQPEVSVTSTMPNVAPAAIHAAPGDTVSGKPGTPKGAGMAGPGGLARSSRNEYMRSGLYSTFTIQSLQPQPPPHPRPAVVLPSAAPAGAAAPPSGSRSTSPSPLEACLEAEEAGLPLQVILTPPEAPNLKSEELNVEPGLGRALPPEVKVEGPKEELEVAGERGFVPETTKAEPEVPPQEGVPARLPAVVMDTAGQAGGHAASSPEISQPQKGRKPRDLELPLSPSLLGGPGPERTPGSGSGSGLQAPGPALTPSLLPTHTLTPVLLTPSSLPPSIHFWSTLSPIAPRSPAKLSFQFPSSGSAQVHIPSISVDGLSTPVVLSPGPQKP
# In short: as §1
# GABPA = target: T3, GABPA (Homo sapiens, UniProt Q06546 1-454); conditions: protein: recombinant; tags: N-terminal GST; dsDNA, one strand shown
# T3 sequence: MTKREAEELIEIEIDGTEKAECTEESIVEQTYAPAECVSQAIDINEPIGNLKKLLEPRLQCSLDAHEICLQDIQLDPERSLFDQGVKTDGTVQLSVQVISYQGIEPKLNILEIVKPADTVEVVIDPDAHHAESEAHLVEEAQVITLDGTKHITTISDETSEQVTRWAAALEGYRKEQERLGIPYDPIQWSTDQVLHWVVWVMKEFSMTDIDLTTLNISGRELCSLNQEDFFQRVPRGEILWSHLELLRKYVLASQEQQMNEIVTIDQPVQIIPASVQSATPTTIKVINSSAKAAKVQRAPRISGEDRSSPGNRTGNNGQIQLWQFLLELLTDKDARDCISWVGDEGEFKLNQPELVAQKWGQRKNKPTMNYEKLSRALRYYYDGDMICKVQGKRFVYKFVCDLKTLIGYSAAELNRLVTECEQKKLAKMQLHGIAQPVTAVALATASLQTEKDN
# In short: as §1
# ERG = target: T4, ERG (Homo sapiens, UniProt P11308 1-479); conditions: protein: recombinant; tags: N-terminal GST; dsDNA, one strand shown
# T4 sequence: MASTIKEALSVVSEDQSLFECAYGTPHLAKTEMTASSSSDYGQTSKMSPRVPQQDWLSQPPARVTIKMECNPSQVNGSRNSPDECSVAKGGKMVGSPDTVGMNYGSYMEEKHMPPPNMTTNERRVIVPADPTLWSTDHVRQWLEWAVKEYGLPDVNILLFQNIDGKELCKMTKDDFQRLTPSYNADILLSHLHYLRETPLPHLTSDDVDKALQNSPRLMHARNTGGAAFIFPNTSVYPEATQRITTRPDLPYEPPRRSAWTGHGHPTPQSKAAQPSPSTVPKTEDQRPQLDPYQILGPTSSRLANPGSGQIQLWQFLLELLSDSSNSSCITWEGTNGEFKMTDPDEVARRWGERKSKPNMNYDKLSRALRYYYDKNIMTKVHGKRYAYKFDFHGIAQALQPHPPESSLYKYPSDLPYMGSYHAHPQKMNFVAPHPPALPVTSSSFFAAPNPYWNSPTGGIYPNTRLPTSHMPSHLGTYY
# In short: as §1
# ELF1 = ELF1 (Homo sapiens, UniProt P32519 1-619); conditions: protein: recombinant; tags: N-terminal GST; dsDNA, one strand shown
# In short: as §1
# EHF = target: T5, EHF (Homo sapiens, UniProt Q9NZC4 1-300); conditions: protein: recombinant; tags: N-terminal GST; dsDNA, one strand shown
# T5 sequence: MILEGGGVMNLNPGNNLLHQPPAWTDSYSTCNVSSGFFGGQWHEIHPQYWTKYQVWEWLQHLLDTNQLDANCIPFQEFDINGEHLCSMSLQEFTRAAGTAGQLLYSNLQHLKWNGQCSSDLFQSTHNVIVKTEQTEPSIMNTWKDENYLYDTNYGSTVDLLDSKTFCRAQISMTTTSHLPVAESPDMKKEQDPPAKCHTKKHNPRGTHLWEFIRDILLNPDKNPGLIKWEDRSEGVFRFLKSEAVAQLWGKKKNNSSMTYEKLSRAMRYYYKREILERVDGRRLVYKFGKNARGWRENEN
# In short: as §1
# SPI1 = SPI1 (Homo sapiens, UniProt P17947 1-270); conditions: protein: recombinant; tags: N-terminal GST; dsDNA, one strand shown
# In short: as §1
# SPIB = SPIB (Homo sapiens, UniProt Q01892 1-262); conditions: protein: recombinant; tags: N-terminal GST; dsDNA, one strand shown
# In short: as §1
# ELK3 = target: T6, ELK3 (Homo sapiens, UniProt P41970 1-407); conditions: protein: recombinant; tags: N-terminal GST; dsDNA, one strand shown
# T6 sequence: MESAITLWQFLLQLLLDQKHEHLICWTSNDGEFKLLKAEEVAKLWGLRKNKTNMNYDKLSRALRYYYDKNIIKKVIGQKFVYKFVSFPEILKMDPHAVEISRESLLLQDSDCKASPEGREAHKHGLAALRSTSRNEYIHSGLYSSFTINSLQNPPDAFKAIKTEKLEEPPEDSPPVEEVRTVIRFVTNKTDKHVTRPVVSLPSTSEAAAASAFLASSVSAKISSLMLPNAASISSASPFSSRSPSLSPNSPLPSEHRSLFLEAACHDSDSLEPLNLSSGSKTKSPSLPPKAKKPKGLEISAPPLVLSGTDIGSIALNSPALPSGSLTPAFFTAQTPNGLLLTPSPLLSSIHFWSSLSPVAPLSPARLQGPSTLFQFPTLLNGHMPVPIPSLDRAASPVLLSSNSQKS
# In short: as §1
# FEV = target: T7, FEV (Homo sapiens, UniProt Q99581 1-238); conditions: protein: recombinant; tags: N-terminal GST; dsDNA, one strand shown
# T7 sequence: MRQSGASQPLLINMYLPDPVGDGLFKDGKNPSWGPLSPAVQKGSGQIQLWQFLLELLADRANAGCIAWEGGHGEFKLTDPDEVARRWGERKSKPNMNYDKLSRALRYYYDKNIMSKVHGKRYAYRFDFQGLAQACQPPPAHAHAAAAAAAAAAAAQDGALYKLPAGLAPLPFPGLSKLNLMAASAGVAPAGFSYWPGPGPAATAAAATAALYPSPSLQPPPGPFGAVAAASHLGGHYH
# In short: as §1
# ETV5 = ETV5 (Homo sapiens, UniProt P41161 1-510); conditions: protein: recombinant; tags: N-terminal GST; dsDNA, one strand shown
# In short: as §1
# HSF1 = HSF1 (Homo sapiens, UniProt Q00613 1-529); conditions: protein: recombinant; tags: N-terminal GST; chain copies: 3; dsDNA, one strand shown
# In short: as §1
# SPIC = target: T8, SPIC (Homo sapiens, UniProt Q8N5J4 1-248); conditions: protein: recombinant; tags: N-terminal GST; dsDNA, one strand shown
# T8 sequence: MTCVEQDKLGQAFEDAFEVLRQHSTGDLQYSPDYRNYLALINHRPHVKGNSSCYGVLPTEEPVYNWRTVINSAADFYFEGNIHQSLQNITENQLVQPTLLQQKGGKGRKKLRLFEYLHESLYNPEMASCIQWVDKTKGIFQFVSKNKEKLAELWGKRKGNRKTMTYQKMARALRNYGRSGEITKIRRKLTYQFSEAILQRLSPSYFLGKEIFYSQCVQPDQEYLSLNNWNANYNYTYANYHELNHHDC
# In short: as §1
# ELF4 = ELF4 (Homo sapiens, UniProt Q99607 1-663); conditions: protein: recombinant; tags: N-terminal GST; dsDNA, one strand shown
# In short: as §1
# ELK4 = target: T9, ELK4 (Homo sapiens, UniProt P28324-2 1-405); conditions: protein: recombinant; tags: N-terminal GST; dsDNA, one strand shown
# T9 sequence: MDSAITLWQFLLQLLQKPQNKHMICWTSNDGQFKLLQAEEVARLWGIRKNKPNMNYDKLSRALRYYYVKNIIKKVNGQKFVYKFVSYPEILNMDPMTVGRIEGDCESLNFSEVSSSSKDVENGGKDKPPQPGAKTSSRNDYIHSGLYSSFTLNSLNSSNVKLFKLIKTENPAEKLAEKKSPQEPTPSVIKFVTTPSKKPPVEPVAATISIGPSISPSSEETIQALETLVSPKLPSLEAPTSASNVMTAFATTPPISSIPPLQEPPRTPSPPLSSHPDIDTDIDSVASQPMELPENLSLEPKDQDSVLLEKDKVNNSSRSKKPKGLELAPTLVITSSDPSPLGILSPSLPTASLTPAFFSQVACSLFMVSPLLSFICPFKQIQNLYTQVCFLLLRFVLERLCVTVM
# In short: as §1
# ETV2 = target: T10, ETV2 (Homo sapiens, UniProt O00321 1-342); conditions: protein: recombinant; tags: N-terminal GST; dsDNA, one strand shown
# T10 sequence: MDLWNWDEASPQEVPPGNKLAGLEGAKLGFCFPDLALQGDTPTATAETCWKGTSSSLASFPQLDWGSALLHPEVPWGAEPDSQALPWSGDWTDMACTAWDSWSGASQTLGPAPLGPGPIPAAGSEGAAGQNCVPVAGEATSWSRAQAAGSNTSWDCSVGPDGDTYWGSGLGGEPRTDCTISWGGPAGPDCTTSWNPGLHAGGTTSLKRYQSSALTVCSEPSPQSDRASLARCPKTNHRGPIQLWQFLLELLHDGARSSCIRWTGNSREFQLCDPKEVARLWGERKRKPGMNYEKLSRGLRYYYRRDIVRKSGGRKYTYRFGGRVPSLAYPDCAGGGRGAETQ
# In short: as §1
# ELF3 = target: T11, ELF3 (Homo sapiens, UniProt P78545 1-371); conditions: protein: recombinant; tags: N-terminal GST; dsDNA, one strand shown
# T11 sequence: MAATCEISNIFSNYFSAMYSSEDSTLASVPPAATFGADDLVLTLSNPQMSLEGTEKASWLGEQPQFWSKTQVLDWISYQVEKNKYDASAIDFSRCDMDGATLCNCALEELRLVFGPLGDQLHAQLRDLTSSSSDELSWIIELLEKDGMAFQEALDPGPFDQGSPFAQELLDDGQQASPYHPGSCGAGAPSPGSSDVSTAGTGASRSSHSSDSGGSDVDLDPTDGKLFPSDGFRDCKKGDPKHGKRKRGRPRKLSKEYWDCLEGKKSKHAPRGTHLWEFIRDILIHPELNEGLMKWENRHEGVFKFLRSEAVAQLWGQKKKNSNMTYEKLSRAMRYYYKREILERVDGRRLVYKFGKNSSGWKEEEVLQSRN
# In short: as §1
# CRX = CRX (Homo sapiens, UniProt O43186 1-299); conditions: protein: recombinant; tags: N-terminal GST; dsDNA, one strand shown
# In short: as §1
# ETV1 = ETV1 (Homo sapiens, UniProt P50549 1-477); conditions: protein: recombinant; tags: N-terminal GST; dsDNA, one strand shown
# In short: as §1
# ETV5, sequence (P41161 whole entry): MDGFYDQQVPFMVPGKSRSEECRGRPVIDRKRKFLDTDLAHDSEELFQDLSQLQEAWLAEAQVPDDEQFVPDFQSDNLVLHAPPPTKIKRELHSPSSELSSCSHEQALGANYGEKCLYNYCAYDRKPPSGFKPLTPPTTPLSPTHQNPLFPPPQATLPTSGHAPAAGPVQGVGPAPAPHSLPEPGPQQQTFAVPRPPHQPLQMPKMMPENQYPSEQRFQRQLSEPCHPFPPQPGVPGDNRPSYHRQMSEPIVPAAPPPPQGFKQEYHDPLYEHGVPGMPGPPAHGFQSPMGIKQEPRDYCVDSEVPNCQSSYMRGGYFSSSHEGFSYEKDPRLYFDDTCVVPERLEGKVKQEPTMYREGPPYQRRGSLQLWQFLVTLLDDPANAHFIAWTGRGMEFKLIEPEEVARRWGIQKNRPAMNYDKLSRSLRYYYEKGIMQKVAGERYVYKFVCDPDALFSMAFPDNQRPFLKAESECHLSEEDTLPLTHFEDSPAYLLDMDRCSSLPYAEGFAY
# ELF1, sequence (P32519 whole entry): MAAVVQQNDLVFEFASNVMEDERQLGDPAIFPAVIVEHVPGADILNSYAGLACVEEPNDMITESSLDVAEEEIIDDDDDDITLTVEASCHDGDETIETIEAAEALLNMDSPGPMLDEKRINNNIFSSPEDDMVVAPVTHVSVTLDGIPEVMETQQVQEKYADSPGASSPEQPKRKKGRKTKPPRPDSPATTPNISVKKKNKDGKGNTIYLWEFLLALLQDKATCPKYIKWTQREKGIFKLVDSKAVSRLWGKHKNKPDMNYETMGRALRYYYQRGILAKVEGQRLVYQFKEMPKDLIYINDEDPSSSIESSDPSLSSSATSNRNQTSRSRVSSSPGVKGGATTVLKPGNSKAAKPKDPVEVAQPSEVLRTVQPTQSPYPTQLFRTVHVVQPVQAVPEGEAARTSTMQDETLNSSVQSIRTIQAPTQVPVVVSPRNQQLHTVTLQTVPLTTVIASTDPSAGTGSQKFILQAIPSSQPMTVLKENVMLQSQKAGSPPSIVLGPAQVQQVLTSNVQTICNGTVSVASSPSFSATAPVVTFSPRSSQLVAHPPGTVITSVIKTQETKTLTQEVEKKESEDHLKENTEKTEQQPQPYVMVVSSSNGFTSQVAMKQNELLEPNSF
# HSF1, sequence (Q00613 whole entry): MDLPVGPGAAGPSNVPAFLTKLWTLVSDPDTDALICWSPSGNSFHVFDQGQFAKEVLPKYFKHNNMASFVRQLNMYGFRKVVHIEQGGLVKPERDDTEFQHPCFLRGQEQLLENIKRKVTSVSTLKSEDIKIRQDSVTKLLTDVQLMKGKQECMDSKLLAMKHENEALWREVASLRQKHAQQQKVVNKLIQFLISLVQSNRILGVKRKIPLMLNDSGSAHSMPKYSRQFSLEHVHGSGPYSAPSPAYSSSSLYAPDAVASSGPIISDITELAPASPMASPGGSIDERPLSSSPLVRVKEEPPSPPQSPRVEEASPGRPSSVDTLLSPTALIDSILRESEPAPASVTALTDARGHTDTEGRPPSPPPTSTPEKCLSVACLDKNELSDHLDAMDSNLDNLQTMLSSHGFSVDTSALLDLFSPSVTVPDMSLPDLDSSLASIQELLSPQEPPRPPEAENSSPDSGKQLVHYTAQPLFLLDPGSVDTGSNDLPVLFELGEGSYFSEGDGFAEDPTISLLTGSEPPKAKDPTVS
# ELF4, sequence (Q99607 whole entry): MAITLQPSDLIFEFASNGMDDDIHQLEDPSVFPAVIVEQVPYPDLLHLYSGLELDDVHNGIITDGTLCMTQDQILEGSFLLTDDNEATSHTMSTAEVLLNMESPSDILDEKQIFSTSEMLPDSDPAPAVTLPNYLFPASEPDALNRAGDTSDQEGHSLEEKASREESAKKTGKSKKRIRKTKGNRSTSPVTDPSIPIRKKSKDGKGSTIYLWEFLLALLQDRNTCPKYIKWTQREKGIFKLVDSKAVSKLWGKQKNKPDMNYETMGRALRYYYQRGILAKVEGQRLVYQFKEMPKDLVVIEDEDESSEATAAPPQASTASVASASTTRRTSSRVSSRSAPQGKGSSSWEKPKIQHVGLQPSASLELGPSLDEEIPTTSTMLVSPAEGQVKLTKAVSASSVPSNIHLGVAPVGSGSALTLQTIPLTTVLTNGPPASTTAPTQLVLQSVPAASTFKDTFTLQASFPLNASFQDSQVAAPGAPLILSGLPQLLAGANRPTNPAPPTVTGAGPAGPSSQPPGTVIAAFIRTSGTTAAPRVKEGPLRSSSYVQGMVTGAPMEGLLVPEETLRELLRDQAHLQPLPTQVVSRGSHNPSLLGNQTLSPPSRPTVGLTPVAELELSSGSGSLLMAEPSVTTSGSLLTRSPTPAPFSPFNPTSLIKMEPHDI
# CRX, sequence (O43186 whole entry): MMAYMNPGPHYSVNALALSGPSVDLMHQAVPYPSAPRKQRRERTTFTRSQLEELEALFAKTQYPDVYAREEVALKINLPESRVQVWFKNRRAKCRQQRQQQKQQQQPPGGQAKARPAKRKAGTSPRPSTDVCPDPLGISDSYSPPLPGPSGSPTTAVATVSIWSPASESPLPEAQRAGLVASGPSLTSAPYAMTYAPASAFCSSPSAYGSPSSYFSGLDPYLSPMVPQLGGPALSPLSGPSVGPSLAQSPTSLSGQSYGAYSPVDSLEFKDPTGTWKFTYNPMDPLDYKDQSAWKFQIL
# ETV1, sequence (P50549 whole entry): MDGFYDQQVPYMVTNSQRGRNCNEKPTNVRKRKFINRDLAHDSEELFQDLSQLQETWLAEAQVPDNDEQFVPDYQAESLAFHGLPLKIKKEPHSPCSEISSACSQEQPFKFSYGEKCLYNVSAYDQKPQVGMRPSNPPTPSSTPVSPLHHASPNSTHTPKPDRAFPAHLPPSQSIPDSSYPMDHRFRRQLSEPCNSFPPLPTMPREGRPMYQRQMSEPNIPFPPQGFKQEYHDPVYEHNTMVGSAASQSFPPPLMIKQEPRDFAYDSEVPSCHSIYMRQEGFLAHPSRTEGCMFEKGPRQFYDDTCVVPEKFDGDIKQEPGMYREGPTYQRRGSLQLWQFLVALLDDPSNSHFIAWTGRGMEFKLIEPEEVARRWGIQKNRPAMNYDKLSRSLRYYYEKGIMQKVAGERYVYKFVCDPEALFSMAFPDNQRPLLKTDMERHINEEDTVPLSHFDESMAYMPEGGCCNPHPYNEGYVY
# SPIB, sequence (Q01892 whole entry): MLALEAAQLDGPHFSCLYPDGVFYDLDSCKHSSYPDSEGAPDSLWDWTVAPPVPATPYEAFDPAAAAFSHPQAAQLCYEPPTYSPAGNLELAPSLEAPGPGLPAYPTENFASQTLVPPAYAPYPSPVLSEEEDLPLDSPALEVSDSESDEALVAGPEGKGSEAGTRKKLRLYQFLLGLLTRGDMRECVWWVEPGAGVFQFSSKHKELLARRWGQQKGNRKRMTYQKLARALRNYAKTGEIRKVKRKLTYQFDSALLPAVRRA
sequence,measurement,setting,value
TTCTGC,binding signal,FLI1,"1.54 fold enrichment (6-mer frequency, TF over GST control)"
same,binding signal,ELK1,"1.49 fold enrichment (6-mer frequency, TF over GST control)"
same,binding signal,GABPA,"1.4 fold enrichment (6-mer frequency, TF over GST control)"
same,binding signal,ERG,"1.32 fold enrichment (6-mer frequency, TF over GST control)"
same,binding signal,ELF1,"1.52 fold enrichment (6-mer frequency, TF over GST control)"
same,binding signal,EHF,"1.46 fold enrichment (6-mer frequency, TF over GST control)"
same,binding signal,SPI1,"1.5 fold enrichment (6-mer frequency, TF over GST control)"
same,binding signal,SPIB,"1.34 fold enrichment (6-mer frequency, TF over GST control)"
same,binding signal,ELK3,"1.39 fold enrichment (6-mer frequency, TF over GST control)"
same,binding signal,FEV,"1.39 fold enrichment (6-mer frequency, TF over GST control)"
same,binding signal,ETV5,"1.46 fold enrichment (6-mer frequency, TF over GST control)"
same,binding signal,HSF1,"1.57 fold enrichment (6-mer frequency, TF over GST control)"
same,binding signal,SPIC,"1.37 fold enrichment (6-mer frequency, TF over GST control)"
same,binding signal,ELF4,"1.52 fold enrichment (6-mer frequency, TF over GST control)"
same,binding signal,ELK4,"1.65 fold enrichment (6-mer frequency, TF over GST control)"
same,binding signal,ETV2,"1.26 fold enrichment (6-mer frequency, TF over GST control)"
same,binding signal,ELF3,"1.54 fold enrichment (6-mer frequency, TF over GST control)"
same,binding signal,CRX,"1.36 fold enrichment (6-mer frequency, TF over GST control)"
same,binding signal,ETV1,"1.45 fold enrichment (6-mer frequency, TF over GST control)"
